Results on eight compounds are retold here after PubChem BioAssay (NCATS).

A short description of assay [1]: P-glycoprotein substrates identified in KB-3-1 adenocarcinoma cell line, qHTS therapeutic library screen (AID 1346986). Also: nearly all actives have a fitted effect of over 60% in size. The essentials:
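Counter-screen: cherry-picked hits retested in the KB pair and in HEK-293 pcDNA/MDR-19 cells ± tariquidar. Primary screen used 72 h CellTiter-Glo viability in KB-3-1 and KB-8-5-11.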
In general terms: qHTS replaces the single test concentration by a dilution series.

The nature of assay [2]: P-glycoprotein substrates identified in KB-8-5-11 adenocarcinoma cell line, qHTS therapeutic library screen (AID 1346987). Also: nearly all actives have a fitted effect of over 65% in size. Also: potency is read from the fitted curve at half-maximal effect. The essentials:
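P-gp-mediated resistance screen: KB-8-5-11 cells treated 72 h with compounds in dose-response. CellTiter-Glo viability.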

A short description of assay [3]: qHTS of pediatric cancer cell lines to identify multiple opportunities for drug repurposing: Primary screen for TC32 cells (AID 1347089). Also: nearly all actives have a fitted effect of over 60% in size. The essentials:
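In the primary qHTS, MIPE compounds were tested at 11 concentrations (0.78 nM to 46 µM) and NPC compounds at 8 (0.59 nM to 46 µM) on TC32 cells for 48 h. CellTiter-Glo luminescence gave viability.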

The nature of assay [4]: qHTS of pediatric cancer cell lines to identify multiple opportunities for drug repurposing: Primary screen for DAOY cells (AID 1347090). Also: nearly all actives have a fitted effect of over 55% in size. Also: potency is read from the fitted curve at half-maximal effect. In short, it runs like this:
(§1)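 Cell viability, CellTiter-Glo luminescence; 500-1,000 cells/well, 8- or 11-point titration, 48 h compound exposure at 37 degrees C, 5% CO2. Controls: DMSO neutral, bortezomib 2.3 µM final as positive.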

Assay [5] in a line: qHTS of pediatric cancer cell lines to identify multiple opportunities for drug repurposing: Primary screen for A673 cells (AID 1347092). Also: nearly all actives have a fitted effect of over 45% in size. Also: potency is read from the fitted curve at half-maximal effect. In short, it runs like this:
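48 h compound exposure, A673, 500-1,000 cells/well, 37 degrees C/5% CO2. MIPE: 11-point, 0.78 nM-46 µM; NPC: 8-point, 0.59 nM-46 µM (final). Readout CellTiter-Glo luminescence after 15 min RT.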

Assay [6] in a line: qHTS of pediatric cancer cell lines to identify multiple opportunities for drug repurposing: Primary screen for SK-N-MC cells (AID 1347093). Also: potency is read from the fitted curve at half-maximal effect. In short, it runs like this: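 Metabolically active cells were quantified by ATP-dependent luminescence (CellTiter-Glo, 15 min at room temperature) following 48 h treatment. Cells had been plated at 500-1,000 per well and settled for 5 h beforehand.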

Assay [7] is described as follows: qHTS of pediatric cancer cell lines to identify multiple opportunities for drug repurposing: Primary screen for BT-37 cells (AID 1347094). Also: potency is read from the fitted curve at half-maximal effect. The essentials: (§2)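 Quantitative HTS format: each compound titrated (MIPE 11 points from 0.78 nM, NPC 8 points from 0.59 nM) onto cells plated 5 hours earlier. After 48 h at 37 degrees C, CellTiter-Glo luminescence was recorded.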

Assay [8] in a line: qHTS of pediatric cancer cell lines to identify multiple opportunities for drug repurposing: Primary screen for NB-EBc1 cells (AID 1347095). Also: potency is read from the fitted curve at half-maximal effect. The essentials: as §2
Assay [9] is described as follows: qHTS of pediatric cancer cell lines to identify multiple opportunities for drug repurposing: Primary screen for U-2 OS cells (AID 1347096). Also: nearly all actives have a fitted effect of over 50% in size. In short, it runs like this:
(§3)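 Cells (500-1,000/well) rested 5 h, then received compounds for 48 h; metabolically active cells were measured by CellTiter-Glo luminescence. Final concentrations spanned up to 46 µM (MIPE, 11-point) or 0.59 nM-46 µM (NPC, 8-point) in primary screens, 11-point in follow-ups.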

The nature of assay [10]: qHTS of pediatric cancer cell lines to identify multiple opportunities for drug repurposing: Primary screen for Saos-2 cells (AID 1347097). Also: nearly all actives have a fitted effect of over 40% in size. Also: potency is read from the fitted curve at half-maximal effect. In short, it runs like this: as §2
Assay [11] can be described thus: qHTS of pediatric cancer cell lines to identify multiple opportunities for drug repurposing: Primary screen for NB1643 cells (AID 1347099). Also: nearly all actives have a fitted effect of over 50% in size. Also: potency is read from the fitted curve at half-maximal effect. In short, it runs like this:
as §2

Assay [12] is described as follows: NS1 protein of Zika virus - qHTS assay to identify small molecule inhibitors in human HEK 293 cells (AID 1347053). Also: series mostly up to about 46 µM; nearly all actives have a fitted effect of over 55% in size. The essentials:
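HEK 293 cells, seeded 20 h at 37 C, were pretreated with compound 1 h, then infected with ZIKV MR766 (MOI = 0.5) for 24 h. NS1 was read by TR-FRET with two anti-NS1 antibodies, normalized to uninfected and infected wells.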

Assay [13] is described as follows: qHTS of pediatric cancer cell lines to identify multiple opportunities for drug repurposing: Primary screen for SJ-GBM2 cells (AID 1347091). Also: potency is read from the fitted curve at half-maximal effect. In short, it runs like this:
as §1

Assay [14] is described as follows: qHTS of pediatric cancer cell lines to identify multiple opportunities for drug repurposing: Primary screen for SK-N-SH cells (AID 1347098). Also: nearly all actives have a fitted effect of over 65% in size. Also: potency is read from the fitted curve at half-maximal effect. The essentials:
as §3

Assay [15] is described as follows: Natriuretic polypeptide receptor (hNpr1) antagonism - Pilot counterscreen GloSensor control cell line (AID 1347045; calls by dose curve; also: series mostly up to about 38 µM). The essentials:
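This counterscreen uses HEK293 cells expressing the GIP/pGS-40F cGMP biosensor. Compound-treated cells are challenged with 50 uM sodium nitroprusside, and the luciferase signal is compared before and after stimulation.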
In general terms: A counterscreen serves to expose hits that act by an unwanted route or on another target.

In assay [16] the target is Atrial natriuretic peptide receptor 2 (Homo sapiens) (UniProt P20594). Put plainly: Natriuretic polypeptide receptor (hNpr2) antagonism - Pilot subtype selectivity assay (AID 1347050; calls by dose curve). The essentials:
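Pilot selectivity screen against hNpr2: HEK293 cGMP-sensor cells are treated with LOPAC1280 compounds, then with hNppC peptide at 1 nM final. The cGMP-driven luminescence change over 20 min at room temperature is the read-out.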

Assay [17] addresses T1, Tyrosine-protein phosphatase non-receptor type substrate 1 (Homo sapiens) + Leukocyte surface antigen CD47 (Homo sapiens) (UniProt P78324+Q08722). Put plainly: CD47-SIRPalpha protein protein interaction - LANCE assay qHTS validation (AID 1347057; active = well fitted curve in the direction sought with a large enough effect in the signal ratio, with a control signal flat, not every such curve was filed as active; the % refers to the signal ratio; also: series mostly up to about 38 µM). In short, it runs like this: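 First, His-tagged CD47 and Eu-labelled anti-His antibody met the compound for 30 min; next, site-specifically biotinylated SIRPalpha was added for 30 min; finally streptavidin-APC was added before reading the TR-FRET ratio.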

Assay [18] deals with T1, Tyrosine-protein phosphatase non-receptor type substrate 1 (Homo sapiens) + Leukocyte surface antigen CD47 (Homo sapiens). The assay is described as follows: CD47-SIRPalpha protein protein interaction - HTRF assay qHTS validation (AID 1347058; active = well fitted curve in the direction sought with a large enough effect in the signal ratio, not every such curve was filed as active; the % refers to the signal ratio;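 also: recombinant soluble extracellular CD47 with His tag and biotinylated SIRPalpha domains; series mostly up to about 38 µM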). In short, it runs like this:
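TR-FRET read (Ch1/Ch2 ratio) of soluble extracellular CD47 and Avi-biotinylated SIRPalpha domains in PBS pH 7.4 with 0.05% IGEPAL; 7-point compound titration. Sequential 30 min room-temperature steps; non-biotinylated SIRPalpha as control inhibitor.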

Assay [19] has the same target. The assay is described as follows: CD47-SIRPalpha protein protein interaction - Alpha assay qHTS validation (AID 1347059).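 Also: bead proximity luminescence from CD47 binding SIRPalpha after compound preincubation with SIRPalpha.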 In short, it runs like this: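 Binding is measured by AlphaScreen proximity: Ni-NTA acceptor beads capture His-CD47, streptavidin donor beads capture biotin-SIRPalpha. Each of three additions (SIRPalpha with compound, CD47, beads) incubates 30 min at room temperature protected from light.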

Assay [20] deals with Parathyroid hormone/parathyroid hormone-related peptide receptor (Homo sapiens) (UniProt Q03431). Put plainly: qHTS for PTHR1 Agonists: Optimization Screen against the NCGC LOPAC library (AID 1347079).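 Also: GloSensor cAMP luminescence in HEK-293 GP2 cells expressing human PTHR1 with IBMX.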 In short, it runs like this: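 Compounds were tested across a qHTS titration. PTHR1-expressing GP2 cells report cAMP rises via GloSensor luminescence after 1 hr compound exposure at 37C with IBMX present.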
Sequence of Parathyroid hormone/parathyroid hormone-related peptide receptor (Homo sapiens) (Q03431 whole entry, looked up): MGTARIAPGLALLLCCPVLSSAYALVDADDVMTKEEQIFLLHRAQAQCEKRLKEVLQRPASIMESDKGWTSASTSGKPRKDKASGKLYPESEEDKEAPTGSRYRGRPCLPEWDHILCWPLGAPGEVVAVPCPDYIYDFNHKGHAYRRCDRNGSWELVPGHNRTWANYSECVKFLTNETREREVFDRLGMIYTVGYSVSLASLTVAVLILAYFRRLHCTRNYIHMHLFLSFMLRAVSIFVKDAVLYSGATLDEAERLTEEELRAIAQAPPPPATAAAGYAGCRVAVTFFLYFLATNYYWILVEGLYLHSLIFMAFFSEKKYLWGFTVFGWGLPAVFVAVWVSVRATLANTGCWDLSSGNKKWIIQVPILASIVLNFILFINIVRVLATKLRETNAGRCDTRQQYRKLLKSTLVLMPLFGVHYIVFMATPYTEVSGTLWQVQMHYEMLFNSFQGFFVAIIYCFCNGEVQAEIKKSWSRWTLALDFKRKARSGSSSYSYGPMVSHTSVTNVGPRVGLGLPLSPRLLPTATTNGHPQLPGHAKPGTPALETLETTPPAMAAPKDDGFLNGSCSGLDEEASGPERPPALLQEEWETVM

Each structure is given as a SMILES string. Where “and” joins values, the source holds several entries; their conditions need not be identical. Identical values can stand only once. Results filed as inconclusive are left out. Some compounds were tested as several samples or in several runs, with calls that do not always agree. Calls of active or inactive are those of the source. Unless noted, calls follow the shape of the dose curve; as a rule, active = well fitted curve in the direction sought with a large enough effect; inconclusive = small, poorly fitted or top-dose-only effect, or another doubt; inactive = no such curve, though single readings can be large; an effect the other way counts as inactive or inconclusive.

T1 sequence (P78324 whole entry, looked up): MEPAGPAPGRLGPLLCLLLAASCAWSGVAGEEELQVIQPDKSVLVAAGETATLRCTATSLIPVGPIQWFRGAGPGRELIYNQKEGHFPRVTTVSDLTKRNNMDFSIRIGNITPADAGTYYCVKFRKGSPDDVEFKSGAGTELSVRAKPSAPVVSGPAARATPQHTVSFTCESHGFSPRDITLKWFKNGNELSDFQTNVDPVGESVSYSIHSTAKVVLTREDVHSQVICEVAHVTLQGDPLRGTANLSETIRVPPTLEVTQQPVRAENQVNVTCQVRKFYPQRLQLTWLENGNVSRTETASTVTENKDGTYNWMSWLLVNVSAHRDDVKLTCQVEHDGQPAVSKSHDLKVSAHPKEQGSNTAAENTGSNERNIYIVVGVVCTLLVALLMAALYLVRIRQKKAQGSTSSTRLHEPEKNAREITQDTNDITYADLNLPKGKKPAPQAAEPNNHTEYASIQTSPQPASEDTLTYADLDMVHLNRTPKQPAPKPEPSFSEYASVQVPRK
T1 sequence (Q08722 whole entry, looked up): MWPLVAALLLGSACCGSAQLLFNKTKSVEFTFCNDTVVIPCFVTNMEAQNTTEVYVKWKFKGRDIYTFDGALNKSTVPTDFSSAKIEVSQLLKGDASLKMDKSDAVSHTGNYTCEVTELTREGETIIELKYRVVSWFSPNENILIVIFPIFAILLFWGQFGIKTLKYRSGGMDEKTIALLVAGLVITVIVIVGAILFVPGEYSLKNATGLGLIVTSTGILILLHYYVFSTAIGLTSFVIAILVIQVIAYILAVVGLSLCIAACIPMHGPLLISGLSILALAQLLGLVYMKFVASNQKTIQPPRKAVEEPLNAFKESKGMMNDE
Sequence of Atrial natriuretic peptide receptor 2 (Homo sapiens) (P20594 whole entry, looked up): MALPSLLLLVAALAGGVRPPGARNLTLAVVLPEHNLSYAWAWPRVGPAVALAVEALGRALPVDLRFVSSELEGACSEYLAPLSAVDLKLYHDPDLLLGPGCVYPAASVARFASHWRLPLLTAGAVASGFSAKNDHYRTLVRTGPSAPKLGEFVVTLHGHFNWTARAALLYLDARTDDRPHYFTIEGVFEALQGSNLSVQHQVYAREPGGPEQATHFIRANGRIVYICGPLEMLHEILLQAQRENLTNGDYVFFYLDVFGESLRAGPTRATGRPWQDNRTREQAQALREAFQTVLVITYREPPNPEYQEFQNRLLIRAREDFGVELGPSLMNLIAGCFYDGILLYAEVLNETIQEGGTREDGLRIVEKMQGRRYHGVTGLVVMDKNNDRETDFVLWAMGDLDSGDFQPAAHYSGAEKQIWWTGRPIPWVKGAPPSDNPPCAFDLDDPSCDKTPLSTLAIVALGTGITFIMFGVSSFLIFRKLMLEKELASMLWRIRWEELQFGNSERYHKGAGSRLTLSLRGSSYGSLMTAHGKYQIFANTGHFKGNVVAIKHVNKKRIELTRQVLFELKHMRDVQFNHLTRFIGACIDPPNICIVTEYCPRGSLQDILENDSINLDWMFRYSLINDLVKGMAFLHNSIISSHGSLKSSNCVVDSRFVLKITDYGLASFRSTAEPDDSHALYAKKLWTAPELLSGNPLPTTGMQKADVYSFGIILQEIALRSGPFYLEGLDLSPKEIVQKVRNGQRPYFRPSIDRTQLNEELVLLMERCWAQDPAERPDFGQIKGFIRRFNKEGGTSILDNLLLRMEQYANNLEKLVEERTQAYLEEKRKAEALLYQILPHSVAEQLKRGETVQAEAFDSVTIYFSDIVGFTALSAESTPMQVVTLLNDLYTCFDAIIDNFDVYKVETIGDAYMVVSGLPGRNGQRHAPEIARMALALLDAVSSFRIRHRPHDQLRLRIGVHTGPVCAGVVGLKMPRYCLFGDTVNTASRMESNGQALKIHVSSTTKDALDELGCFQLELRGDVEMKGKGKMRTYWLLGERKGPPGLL

For the compound `O=c1c(-c2ccc(O)cc2)coc2cc(O[C@@H]3O[C@H](CO)[C@H](O)[C@H](O)[C@H]3O)ccc12`, the Potency entry in assay [1], in assay [2], in assay [3], in assay [4], in assay [5] and in assay [6] was “inactive” each time. Besides, the Potency result in assay [7], in [8], in [9], in [10] and in assay [11] was “inactive” throughout.

Consider `COc1cc2ncnc(-n3nc(-c4ccccn4)nc3N)c2cc1OC`, for which the Potency result in assay [1], in assay [12], in [3] and in [9] was “inactive” in each case. Besides, the Potency entry was “inactive and 10 µM (active)” in assay [2]; 14.8 µM (active) in assay [13]; 3.72 µM (active) in [5]; 4.69 µM (active) in assay [6]; 14.8 µM (active) in assay [8]; 4.69 µM (active) in assay [10].

Consider `CC[C@@H]1C=C(C)C[C@H](C)C[C@H](OC)[C@H]2O[C@@](O)(C(=O)C(=O)N3CCCC[C@@H]3C(=O)O[C@H](C(C)=C[C@@H]3CC[C@H](Cl)[C@H](OC)C3)[C@H](C)[C@@H](O)CC1=O)[C@H](C)C[C@H]2OC`, for which the Potency result in assay [1], in assay [2], in [3], in assay [4] and in [9] was “inactive” each time. The figures for the Potency in assay [6] and in assay [10] were 11.8 µM (active) and 9.35 µM (active), respectively.

As for `CCOC(=O)C1=C(N)Oc2ccc(Br)cc2C1C(C#N)C(=O)OCC` (stereo not given), the Potency entry in assay [1], in assay [2], in assay [12], in assay [3], in assay [7] and in assay [9] was “inactive” throughout. Moreover, the Potency was 7.43 µM (active) in [13], 6.62 µM (active) in assay [8], 24.1 µM (active) in assay [14] and 10.5 µM (active) in assay [11].

Regarding `CC(C)(C)c1cc(C(=O)O)c(NC(=O)Nc2ccc3[nH]ncc3c2)s1`, the Potency entry in assay [1], in assay [2], in [12], in assay [3], in assay [7] and in [8] was “inactive” each time. Besides, the Potency result in assay [9] and in assay [14] was “inactive” each time. Further, the Potency in assay [6] was 23.5 µM (active).

For the compound `OC[C@H]1O[C@@H](Oc2cc(O)cc(C=Cc3ccc(O)cc3)c2)[C@H](O)[C@@H](O)[C@H]1O`, the Potency result in [1], in assay [2], in [12], in [3], in [13] and in [8] was “inactive” throughout. Also, the Potency result in assay [9] and in [10] was “inactive” each time. Besides, in [5], the Potency is 9.35 µM (active).

On to `CC1(C)S[C@H]2[C@H](NC(=O)[C@@H](N)c3ccc(O)cc3)C(=O)N2[C@@H]1C(=O)O`, for which the Potency entry in assay [1], in assay [2] and in assay [12] was “inactive” in each case. Moreover, the Potency in [4] was 9.35 µM (active); in assay [13], 16.6 µM (active); in [5], 0.935 µM (active); in assay [6], 0.743 µM (active); in assay [7] it was 6.85 µM (active); in assay [8] it was 16.6 µM (active). Also, the Potency in assay [14] was 24.1 µM (active).

On to `CCN1CCC[C@H]1CNC(=O)c1cc(S(N)(=O)=O)ccc1OC`, for which the Potency result in [1], in assay [2], in assay [15], in assay [12], in assay [3] and in assay [13] was “inactive” each time. For the same compound, the Potency result in [5], in [6], in [7], in assay [8], in [9] and in assay [10] was “inactive” throughout. In addition, the Potency entry in assay [14] and in assay [11] was “inactive” throughout. Further, the outcome in [16], in [17], in assay [18], in [19] and in [20] was inactive.
